The text below walks through data of ChEMBL document CHEMBL1157539, “Thousands of chemical starting points for antimalarial lead identification” (Nature, 2010).

One test deals with Plasmodium falciparum. Nature of the test: GSK_TCMDC: Inhibition of Plasmodium falciparum 3D7 in whole red blood cells, using parasite LDH activity as an index of growth. Test compounds present at 2uM. Type of test: functional.
The Inhibition is the relative decrease from the control value, in per cent. `CC(=O)c1ccc(NC(=O)Nc2ccc(N(C)c3ccnc(Nc4cccc(CS(C)(=O)=O)c4)n3)cc2)cc1` displayed an Inhibition of 100%. Same read-out and setting: for `CCNc1cc(C(=O)N[C@@H](Cc2ccccc2)[C@H](O)CN[C@H](C)c2ccccc2)cc(N2CCCC2=O)c1` the value was 97%. Same read-out and setting: with `O=C(Nc1ccc(N2CCCCC2)c(Cl)c1)c1ccc(Br)o1` the figure was 94%.

Another test relates to Plasmodium falciparum. Nature of the test: GSK_TCMDC: Inhibition of Plasmodium falciparum Dd2 in whole red blood cells, using parasite LDH activity as an index of growth. Test compounds present at 2uM. Type of test: functional.
For `C=CCN1C(=O)CN(S(=O)(=O)c2ccc(-n3nc(C)cc3C)cc2)C1=S`, the Inhibition worked out at 0%.

The molecule `Cc1[nH]c2ccccc2c1C(=O)C(C)Sc1nnc(-c2ccccc2Br)[nH]1` (configuration not stated) gave an Inhibition of 100%. Molecule `CS(=O)(=O)NCCCNCc1ccc(-c2cccc(-c3nc4cc(C(F)(F)F)ccc4[nH]3)c2)cc1.O=C(O)C(F)(F)F` registered an Inhibition of 83%. The same measure, in the same setting: with `COc1ccc2nccc([C@@H](O)CN3CCC(NC(=O)Cc4cc5ccccc5s4)CC3)c2c1` the figure was 42%; with `Cc1cc(I)ccc1Nc1nc2nonc2nc1Nc1ccc(I)cc1C`, 96%; with `CCN(CCCN1CCCCC1)c1cc(C)nc(Nc2ccc(F)c(C(F)(F)F)c2)n1.O=C(O)C(F)(F)F`, 93%. Same read-out and setting: with `COc1ccc(-c2cn3c(C(=O)Nc4ccccc4Cl)c(-c4ccccc4)c4c3n2CCCC4)cc1` the figure was 1%; with `Cc1[nH]c(C)c(-c2ccc(-c3cccc(OC(F)(F)F)c3)nc2)c(=O)c1Cl`, 97%. Same read-out and setting: with `COc1ccc(NC(=O)[C@H](C)Nc2cc(C)nc(NCC3CCCCC3)n2)cc1.O=C(O)C(F)(F)F` the figure was 13%; with `O=c1cc(NCCCNCc2ccc(C(F)(F)F)c(F)c2)[nH]c2ccccc12`, 26%. In turn, `CCc1cn2c3c(cc(C(=O)N[C@@H](Cc4cccc(F)c4)[C@H](O)CNC4CC4)cc13)N(C)S(=O)(=O)CC2.O=CO` registered an Inhibition of 98%.

On to `Cc1cc(N/N=C/c2cccc([N+](=O)[O-])c2)c2ccccc2n1`, for which the Inhibition worked out at 98%. Still for that read-out and setting: with `CCOC(=O)Nc1cc(-c2csc(N=C(N)N)n2)cc([N+](=O)[O-])c1` the figure was 88%; with `O=C(NC1CCN(Cc2ccsc2)CC1)c1ccc(-c2cccc(C(F)(F)F)c2)s1.O=C(O)C(F)(F)F`, 3%.

`COc1ccc(-c2cc(C(=O)Nc3ccc(CCCN(C)Cc4ccc(OC)c(OC)c4)cc3)c3ccccc3n2)cc1` came in with an Inhibition of 47%. In turn, `Cl.N#Cc1ccc2c(c1)CCN(CCC1CCC(NC(=O)/C=C/c3ccc(Cl)c(Cl)c3)CC1)CC2` (configuration not stated) returned an Inhibition of 51%. Take `O=[N+]([O-])c1ccc(-c2ccc(C=NNc3nc(Nc4ccccc4)nc(Nc4ccccc4)n3)o2)cc1`: the Inhibition is listed as 12%. Same read-out and setting: for `Cc1nc(-c2cccc(C(=O)N(Cc3cncn3Cc3cccc(C(F)(F)F)c3)CC3CC3)c2)cs1` the value was 17%; for `CC1(C)[C@H]2CC[C@@H](CNc3nc(NCCc4c[nH]cn4)nc(Nc4ccc5c(c4)OCO5)n3)[C@@H]1C2`, 88%. Same read-out and setting: for `SC(=Nc1ccc2c(c1)OCCO2)NN=Cc1ccccn1` the value was 33%; for `CCCCCCCCCCN1C(=O)C2C(CCCCNC(C)=O)NC3(C(=O)N(Cc4ccc(C(C)(C)C)cc4)c4ccccc43)C2C1=O` (configuration not stated), 65%. `COc1ccc2nccc([C@@H](O)CN3CCC(NC(=O)c4cc5c(Cl)cc(Cl)cc5[nH]4)CC3)c2c1` returned an Inhibition of 98%. Molecule `Cc1cc(N[C@@H](Cc2ccccc2)C(=O)Nc2ccccc2)nc(NCCN2CCCC2)n1.O=C(O)C(F)(F)F` displayed an Inhibition of 0%. On the same count and under the same terms, for `Cc1ccccc1CNc1noc(-c2sccc2Br)n1` the value was 88%; for `Cc1[nH]cnc1Cc1ccc2c(c1O)c1ccccc1n2C`, 16%. Still for that read-out and setting: for `CC(C)(C)NS(=O)(=O)c1cc(C(=O)N2CCC(CCN3CCC(O)(c4cccc(C(F)(F)F)c4)CC3)(c3cccc(F)c3)CC2)c(Cl)cc1F` the value was 55%. Still for that read-out and setting: with `CCN(CC)CCCC(C)Nc1ccnc2ccc(OC)cc12.Cl.O` (configuration not stated) the figure was 0%; with `Cc1cc(N2CCCC2)nc(Nc2ccc(NC(=O)c3ccccc3F)cc2)n1`, 44%. Molecule `COc1cccc2c(C)cc(NCc3ccc(Cl)cc3)nc12` had an Inhibition of 5%. The same measure, in the same setting: for `Cl.N#Cc1ccc2c(c1)CCN(CCC1CCC(NC(=O)Nc3ccnc4ccccc34)CC1)C2` (configuration not stated) the value was 77%. Still for that read-out and setting: for `O=C(C=Cc1cn(-c2ccccc2)nc1-c1cccs1)N1CCN(c2ccncc2)CC1` the value was 61%; for `Cc1cccc2nc(-c3ccc(-c4cccc(CNCCCNS(C)(=O)=O)c4)cc3)[nH]c12.O=C(O)C(F)(F)F`, 5%; for `NC(=S)Cc1ccc2c(c1)OCO2`, 0%. On the same count and under the same terms, with `Cl.Nc1c2c(nc3ccc(NC(=O)Cc4ccccc4)cc13)CCCC2` the figure was 0%.
